ELG1 repair inh = blocks ELG1-dependent DNA repair in HEK293T cells | HEK293T ELG1-luciferase reporter, luminescence, 16 h; DNA damage induced by 5-fluorouridine | Potency, µM (top dose mostly 46.1 µM), inactives show at the top dose activity change, negative = inhibition, usual class: inhibitors | 330,000 tested, 2.3% active; note: % is set by controls: 0 for no effect and ±100 for the full control effect; nearly all actives have a fitted effect of over 55% in size
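Cells (2,000 per well) received 5-fluorouridine plus test compound or DMSO and were incubated 16 hr at 37 °C, 5% CO2. Luciferase activity was read by luminescence 30 min after ONE-Glo addition; signal suppression marked inhibition of damage-induced ELG1 function.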
RORgamma inh = inhibitors of mouse ROR gamma transcriptional activity; AID 2551; Drosophila S2 Gal4-RORgamma UAS-luciferase reporter, 20 h; 310,000 tested, 5.4% active; Potency, µM (titrated, usually from 53.6 µM), for the others: at the highest dose activity change, negative = inhibition, actives largely listed as inhibitors; note: % is set by controls: 0 for no effect and ±100 for the full control effect; nearly all actives have a fitted effect of over 60% in size
Target sequence (P51450 whole entry, looked up, the tested form may be a part): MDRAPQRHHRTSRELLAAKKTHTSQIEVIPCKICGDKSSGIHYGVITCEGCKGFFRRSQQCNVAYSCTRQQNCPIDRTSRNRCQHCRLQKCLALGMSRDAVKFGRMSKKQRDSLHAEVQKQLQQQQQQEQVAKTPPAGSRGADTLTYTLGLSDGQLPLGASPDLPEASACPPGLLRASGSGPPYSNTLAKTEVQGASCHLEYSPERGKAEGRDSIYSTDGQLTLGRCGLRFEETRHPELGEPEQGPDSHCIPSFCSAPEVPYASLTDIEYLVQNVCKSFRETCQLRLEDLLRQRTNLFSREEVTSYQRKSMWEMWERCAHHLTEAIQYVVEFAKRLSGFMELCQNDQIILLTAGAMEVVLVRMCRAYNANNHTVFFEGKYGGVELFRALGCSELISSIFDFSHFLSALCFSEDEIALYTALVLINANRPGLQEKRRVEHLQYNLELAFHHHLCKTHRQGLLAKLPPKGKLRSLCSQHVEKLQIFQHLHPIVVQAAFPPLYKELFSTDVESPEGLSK
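Drosophila S2 cells stably expressing Gal4-DBD/mouse RORγ fusion under metallothionein promoter plus UAS-luciferase; compound 1 h, then 700 uM CuSO4 induction for 20 h at ambient temperature; inhibition read as reduced luminescence.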
SW480 rereplic = DNA re-replication induction in SW480 cells; SW480 DNA re-replication, Hoechst DNA content imaging, 48 h; Potency, µM (highest dose often 46.1 µM), without a hit: at the highest dose re-replication activation, actives largely listed as activators; 340,000 tested, 1.8% active; AID 624297; note: % of control where 0% means no effect; nearly all actives have a fitted effect of over 55% in size
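Readout is total intensity of Hoechst-stained nuclei, excited at 405 nm and collected at 500-530 nm. Compound treatment lasted 48 hr at 37 C in 5% CO2 before staining.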
MCF10A rerep = DNA re-replication induction in MCF 10a cells; MCF 10A DNA re-replication, Hoechst nuclear intensity, 48 h; 350,000 tested, 2.9% active; AID 624296; Potency, µM (top dose mostly 46.1 µM), for inactives: at the top dose activity, positive = re-replication, actives largely listed as activators; note: % of control where 0% means no effect; nearly all actives have a fitted effect of over 50% in size
Gal4-VP16 FLuc = counter-screen for ROR gamma inhibitors: Gal4-VP16 reporter; AID 2546; 310,000 tested, 3.5% active; Drosophila S2 Gal4-VP16 UAS-luciferase, luminescence, 20 h; Potency, µM (titrated, usually from 53.6 µM), without a hit: top-dose activity, negative = inhibition, actives largely listed as inhibitors;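 note: Gal4-VP16 expression switched on by copper sulfate through the metallothionein promoter; % is set by controls: 0 for no effect and ±100 for the full control effect; nearly all actives have a fitted effect of over 50% in size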
An asterisk follows results filed as active; ? = inconclusive; nt = not tested or not shown. Hits are enriched below; roughly 10% of the tested compounds scored in any of these assays. Calls come from the whole dose curve; as a rule, active = well fitted curve in the direction sought with a large enough effect; inconclusive = small, poorly fitted or top-dose-only effect, or another doubt; inactive = no such curve, though single readings can be large; an effect the other way counts as inactive or inconclusive. Potency is the fitted concentration of half-maximal effect.

SMILES	ELG1 repair inh	RORgamma inh	SW480 rereplic	MCF10A rerep	Gal4-VP16 FLuc
Cc1cc(C)nc(OC(=O)c2ccc(Cl)cc2Cl)n1	?	24%	nt	nt	-15%
Nc1ccc2c3c(cccc13)-c1ccccc1-2	nt	nt	9.2µM*	2.9µM*	nt
COc1cc(CCN)ccc1O	16%	nt	-37%	1%	nt
CC1=CC(C)CC(C)OC(=O)CC(c2ccc(O)cc2)NC(=O)C(Cc2c(Br)[nH]c3ccccc23)N(C)C(=O)C(C)NC(=O)C(C)C1 (configuration not stated)	nt	nt	0.12µM*	?	nt
Oc1c(Cl)cccc1Cc1cc(Cl)cc(Cl)c1O	nt	nt	1%	12µM*	nt
CC[C@]1(O)CC[C@H]2[C@@H]3CCC4=CCCC[C@@H]4[C@H]3CC[C@@]21C	nt	1%	24µM*	?	4%
O=C(Cn1ncc2c3ccccc3n(Cc3ccc(F)cc3)c2c1=O)N1CCC2(CC1)OCCO2	21µM*	?	4%	21%	-5%
O=c1[nH]c(=O)n(-c2ccc(Br)cc2)c(O)c1C=NC(CO)(CO)CO	-7%	0%	4%	-1%	-14%
S=c1[nH]nc(-c2ccccc2)n1CC1CCCO1 (configuration not stated)	nt	-13%	?	?	-16%
CCN(CC)c1ccc(N=Cc2c(O)n(CCc3ccc(OC)c(OC)c3)c(=O)[nH]c2=O)cc1	2.6µM*	17%	?	?	-4%
O=NN(CCO)CCO	nt	1%	nt	nt	-3%
O=C(CCCCCCCCCCC(=O)NCc1cccnc1)NCc1cccnc1	3.7µM*	-8%	-12%	1%	-1%
CCOc1ccc2cc(C#N)c(=O)oc2c1	nt	7%	nt	nt	-3%
Cc1ccc(C(=O)N[C@@H](C)CN2C3=NC[C@H](Cc4ccccc4)N3C[C@H]2Cc2ccc(O)cc2)cc1Br	-13%	-5%	13µM*	?	-1%
NC(N)=NCCCCCCCCCCN=C(N)N	nt	25%	nt	nt	2%
Cc1cc(=O)oc2cc(OCC(=O)N3CCN(Cc4ccc5c(c4)OCO5)CC3)ccc12	6.5µM*	-1%	-23%	1%	1%
c1ccc2nc3ccccc3nc2c1	2%	21%	18%	?	-3%
Cc1nc2cc(C(F)(F)F)ccc2n1C1CCN(Cc2nnnn2Cc2ccc3c(c2)OCO3)CC1	6.5µM*	-4%	14%	?	-8%
Clc1ccc(C(c2ccc(Cl)cc2)n2cc[n+](CC(OCc3ccc(Cl)cc3Cl)c3ccc(Cl)cc3Cl)c2)cc1 (configuration not stated)	?	?	-27%	5.2µM*	11µM*
C/C(=N\Nc1ccccc1)c1c(O)n(-c2ccccc2)c(=O)[nH]c1=O	?	-2%	6%	?	4%
COC(=O)COc1ccc(C[C@@H](C)NC[C@H](O)c2cccc(Cl)c2)cc1	nt	-13%	nt	nt	-7%
CC[C@H](C)[C@@H](C(=O)N1CCCC1c1nccs1)N(C)C(=O)[C@H](CC(C)C)N(C)C(=O)[C@H](Cc1ccc(OC)cc1)N(C)C(=O)/C=C(\C)OC (some centres not stated)	?	nt	21µM*	?	nt
Nc1ccc([N+](=O)[O-])cc1O	nt	23%	nt	nt	?
CC1N(P(=O)(c2ccccc2)c2ccccc2)CC(O)(c2ccccc2)CC12CC2 (configuration not stated)	nt	-26%	nt	nt	-10%
O=C(N/N=C\C1C(=O)NC(=S)N(c2ccccc2)C1=O)c1ccc(O)cc1 (configuration not stated)	-7%	1.4µM*	1%	-12%	2.5µM*
SMILES	ELG1 repair inh	RORgamma inh	SW480 rereplic	MCF10A rerep	Gal4-VP16 FLuc
Oc1c(Cl)cccc1Cl	nt	-2%	nt	nt	6%
O=C(NC1CCCCC1)c1cn(CCN2CCOCC2)c2cc(Cl)ccc2c1=O	nt	-10%	nt	nt	-8%
CN(C)S(=O)(=O)c1ccc(C(=O)NNc2nc(-c3ccccc3)c3cc(Br)ccc3n2)cc1	23µM*	7.1µM*	14%	4%	?
Cc1ccc(/C=C/C(=O)C2C(=O)c3ccccc3C2=O)cc1	?	6.3µM*	-7%	?	?
O=C(/C=C/c1ccc(Cl)cc1)NC(=S)N1C[C@H]2C[C@H](C1)c1cccc(=O)n1C2	42%	13µM*	-3%	2%	-3%
C[C@@H]1O[C@@H](O[C@H]2C[C@@H](O)[C@]3(CO)[C@@H]4C(CC[C@]3(O)C2)[C@@]2(O)CC[C@H](C3COC(=O)C3)[C@@]2(C)C[C@H]4O)[C@H](O)[C@H](O)[C@H]1O (some centres not stated)	1.8µM*	nt	?	-44%	nt
COC(=O)C1=C(C)NC(=S)NC1c1ccc(N(CCCl)CCCl)cc1Cl (configuration not stated)	nt	nt	14%	15%	nt
CCCCCCCCc1ccc(O)cc1	21%	0%	5%	29%	-15%
CC(C)CCC(=O)OC1CCC2C3CCC4=CC(=O)CC[C@]4(C)C3CC[C@]12C (some centres not stated)	nt	nt	1%	?	nt
COc1ccc(C(=O)Oc2cccc3cccnc23)cc1S(=O)(=O)N1CCOCC1	0%	2.5µM*	?	?	4.5µM*
O=C(Cl)C(Cl)(Cl)Cl	nt	-3%	nt	nt	2%
CCCCCOc1c(OC)ccc2cc(C(=O)NCc3ccc4c(c3)OCO4)c(=O)[nH]c12	nt	10%	nt	nt	-12%
Cc1ccccc1NP(=O)(Oc1ccccc1F)Oc1ccccc1F	23µM*	24%	-4%	4%	-3%
ClCCCCl	nt	-2%	nt	nt	5%
Cc1nc2c(=O)n(C)c(=O)nc-2n(C)n1	1.8µM*	?	0.52µM*	9.2µM*	3.5µM*
O=C(/C=C/c1c[nH]c2ccccc12)c1c(O)n(CCc2ccccc2)c(=O)[nH]c1=O	?	5%	18µM*	16µM*	2%
